An excerpt weighted towards active compounds, which were near 4.1% of everything screened.
DAX1 inh-1 – inhibitors of human orphan nuclear receptor DAX1 (NR0B1); actives 0.99% (n = 340,000); inhibition, % at 6.75 µM; HEK293 Gal4-DAX1 luciferase reporter, luminescence; P51843; AID 504766;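 active = inhibition above the mean over all tested compounds plus 3 SD, cut at about 4.2% in these data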;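 also: 0% = DAX1-transfected cells with DMSO and 100% = empty-vector control cells with DMSO; inhibition shows as a rise in luminescence from relieved DAX1 repression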
ssDAF-12 act – S. stercoralis DAF-12 activation, primary screen | HEK293 ssDAF-12/GRIP1 lit1-tk-luc reporter, luminescence; % of 3 µM dafachronic acid response | activation, % at 6.8 µM | actives 1% (n = 370,000) | AID 652126;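 active = activation above the mean over all tested compounds plus 3 SD, cut at about 0.9% in these data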;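 also: 0% = DMSO-only wells and 100% = 3 µM delta7-dafachronic acid wells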
DAX1 inh-2 – inhibitors of DAX1 repression of SF-1 activated StAR promoter. actives 1.1% (n = 370,000). HEK293T StAR-luciferase reporter, SF-1/DAX-1 repression relief. inhibition, % at 6.8 µM;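 active = inhibition above the mean over all tested compounds plus 3 SD, cut at about 3.6% in these data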;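 also: 0% = DAX-1 cells with DMSO and 100% = cells lacking DAX-1 with DMSO; higher inhibition means more luminescence from relief of DAX-1 repression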
hgDAF-12 ag – activates the H. glycines DAF-12 receptor ligand-binding domain | HEK293 GAL4-hgDAF12 UAS-luciferase reporter, agonist luminescence; normalized to butyrate control | activation, % at 6.8 µM | actives 1.8% (n = 370,000) | AID 687014;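 active = activation above a cutoff set at the mean of all screened compounds plus 3 SD, cut at about 10% in these data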;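 also: 0% = DMSO wells and 100% = sodium butyrate wells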
hcDAF-12 act – activators of H. contortus DAF-12 nuclear receptor. HEK293 hcDAF-12 lit1-tk-luc reporter, luminescence; 0% DMSO, 100% Δ7-dafachronic acid. activation, % at 6.8 µM. actives 1.4% (n = 370,000);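 active = activation above the mean of all tested compounds plus 3 SD, cut at about 5.5% in these data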;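 also: 100% = response to 3 µM Δ7-dafachronic acid high control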
DAX1 conf – NR0B1 (human) inhibition, confirmation | actives 87% (n = 2,400) | shares compounds with DAX1 inh-2 | HEK293T StAR-promoter luciferase reporter, SF-1/DAX-1 repression | inhibition, % at 6.8 µM | AID 652134;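 active = inhibition above the average of every tested compound plus 3 SD, cut at about 3.8% in these data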;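 also: 0% = DAX-1 cells with DMSO and 100% = no DAX-1 control cells with DMSO; active compounds raise luminescence by relieving repression of the StAR reporter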
Target sequence (P51843 whole entry, looked up): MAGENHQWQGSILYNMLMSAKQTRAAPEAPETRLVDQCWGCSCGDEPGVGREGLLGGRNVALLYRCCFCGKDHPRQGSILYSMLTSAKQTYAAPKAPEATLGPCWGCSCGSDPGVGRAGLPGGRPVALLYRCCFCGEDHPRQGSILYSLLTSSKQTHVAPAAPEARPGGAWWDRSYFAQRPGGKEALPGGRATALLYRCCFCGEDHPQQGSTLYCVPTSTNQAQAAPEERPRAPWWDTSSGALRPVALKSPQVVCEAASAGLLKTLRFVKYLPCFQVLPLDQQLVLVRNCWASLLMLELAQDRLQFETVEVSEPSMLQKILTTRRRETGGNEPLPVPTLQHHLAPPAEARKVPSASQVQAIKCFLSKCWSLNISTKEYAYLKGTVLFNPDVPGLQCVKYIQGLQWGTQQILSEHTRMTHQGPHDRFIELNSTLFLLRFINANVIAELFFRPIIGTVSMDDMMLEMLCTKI
SF1 mutant ctr – counter-screen for DAX1 inhibitors: nonselective inhibitors with SF-1 AF2 mutant | shares compounds with DAX1 inh-2 | HEK293 StAR-luciferase, luminescence | inhibition, % at 6.8 µM | actives 78% (n = 2,400);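 active = inhibition above the mean of all tested compounds plus 3 SD, cut at about 3% in these data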;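 also: 0% = DAX-1 transfected cells with DMSO and 100% = cells without DAX-1 with DMSO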
* = called active by the depositor; nt = not tested or not shown.

SMILES	DAX1 inh-1	ssDAF-12 act	DAX1 inh-2	hgDAF-12 ag	hcDAF-12 act	DAX1 conf	SF1 mutant ctr
CC(=O)NNC(=O)c1cc2c3ccccc3n(C)c2s1	1	-1	0	-1	3	nt	nt
O=C(c1cnn2c(C(F)F)cc(-c3ccccc3)nc12)N1CCOCC1	1	-1	0	0	-1	nt	nt
COc1ccc(C(=O)COC(=O)c2cccc(-n3cnnn3)c2)c(OC)c1	0	-1	4.6*	10	4	7.8*	4.4*
Cc1ccc(S(=O)(=O)N2CCCCC2)cc1C(=O)OC(C)C(=O)NC1CCCCC1C (stereo unspecified)	-1	-1	-1	-1	-1	nt	nt
COC(=O)CSc1nc2cc(C)ccc2cc1C#N	4.4*	1.2*	5.0*	12*	5	18*	9.3*
CCN(CC)S(=O)(=O)c1ccc(C(=O)NCC2(N3CCOCC3)CCCCC2)cc1	0	-1	4.6*	0	0	3	2
O=C(COc1ccc(F)cc1)Nc1nccs1	2	1	7.5*	12*	5	11*	6.3*
Cc1ccc2c(Cl)c(C(=O)NC3CC3)sc2c1	2	0	5.9*	6	0	4.4*	2
COCCCNc1ccn2nc(-c3ccccc3)cc2n1	nt	1.0*	6.5*	10	6.3*	15*	5.0*
COc1ccc(/C(N)=N/OC(=O)C2CCCCC2)cc1OC	2	-1	6.0*	6	1	4	3.6*
COC(=O)[C@]12C[C@H](CC(=O)NCc3ccc(OC)c(OC)c3)C(=O)N(Cc3ccc4c(c3)OCO4)C1=C[C@H](C(C)(C)C)O[C@@H]2C	nt	-1	0	-2	-1	nt	nt
CSc1cccc(NC(=O)c2sc3nc4n(c(=O)c3c2C)CCC4)c1	1	-1	5.1*	3	0	1	2
O=[N+]([O-])c1ccccc1S(=O)(=O)Nc1cccc(-c2ccc(N3CCOCC3)nn2)c1	1	0	5.2*	5	1	7.0*	5.2*
COc1ccccc1NC(=O)Cc1cccc2ccccc12	-1	-1	0	-2	-2	nt	nt
Cc1ccc(C(=O)C2CCN(CC(=O)NCc3cccs3)CC2)cc1	nt	-1	-1	-4	-3	nt	nt
N/C(CS(=O)(=O)c1ccccc1)=N\OC(=O)c1ccc(F)cc1	2	0	5.9*	6	1	3.8*	3.2*
O=C(Nc1ccc2c(c1)nc1n2CCSC1)c1ccccc1	-1	0	5.9*	12*	2	13*	8.6*
c1ccc(OCCSc2nnnn2C2CCCCC2)cc1	2	0	4.5*	13*	5	11*	8.3*
CCOC(=O)CC[C@@H]1CC[C@]2(CCCN(C(=O)c3ccccc3)C2)O1	nt	-1	1	-2	1	nt	nt
C[C@@H]1CN([C@@H](C)CO)S(=O)(=O)c2ccc(-c3cccc(C#N)c3)cc2O[C@@H]1CN(C)C(=O)c1ccc(F)cc1	0	-1	-2	1	-3	nt	nt
Cc1ccc(C(=O)OCC(=O)N2CCNC2=O)c(C)c1	4	-1	6.9*	9	4	7.1*	5.9*
Cc1ccc(-c2cc(-c3nnc(SCC(=O)N4c5ccccc5Sc5ccc(Cl)cc54)n3N)[nH]n2)cc1	nt	-2	1	6	0	nt	nt
O=C(N/N=C/c1cc2c(cc1Cl)OCO2)c1ccccn1	4	-1	2	8	3	nt	nt
CCN(CC)c1ccc(C(=O)NNC(=O)c2cccn2C)cc1	4.7*	1	5.1*	11*	2	6.1*	5.5*
CC(=O)c1cccc(NC(=O)c2ccc(NS(C)(=O)=O)cc2)c1	0	-1	0	-2	-2	nt	nt
SMILES	DAX1 inh-1	ssDAF-12 act	DAX1 inh-2	hgDAF-12 ag	hcDAF-12 act	DAX1 conf	SF1 mutant ctr
O=C(CCCN1C(=O)S/C(=C/C=C/c2ccccc2)C1=O)Nc1ccc(C(=O)O)cc1	1	-1	5.3*	0	3	5.2*	3.8*
Cc1nc(Nc2ccc(S(N)(=O)=O)cc2)sc1-c1ccccc1	-1	-1	0	4	-3	nt	nt
O=C(CSc1nnc(-c2ccccc2Cl)o1)Nc1ccccn1	-1	-1	6.1*	11*	3	17*	6.7*
O=C(NCCc1ccc(F)cc1)c1ccc2c(=O)n3c(nc2c1)CCC3	1	1	6.3*	7	4	2	3.4*
Cn1cnc2cc(NC(=O)c3ccc(Cl)cc3)ccc21	1	0	6.6*	12*	2	14*	6.4*
O=C(Nc1nc(-c2ccc3c(c2)OCCO3)cs1)C1CCCC1	5.8*	-1	4.7*	8	5	12*	3.9*
CC(=O)O/N=C/c1c(C)c(C=O)n2ccccc12	3	-2	-1	3	-1	nt	nt
Cc1c(C(=O)N2CCN(c3ccccn3)CC2)oc2c(F)cccc12	-1	-1	0	-2	-3	nt	nt
Cc1cc(N=Nc2c(O)c3ccccc3[nH]c2=O)ccc1N=Nc1ccc(C(=O)N(C)C)cc1	1	0	0	3	4	nt	nt
CCC(=O)C1CCCN(C(=O)CCc2nnc(-c3ccc(C(C)=O)s3)o2)C1 (stereo unspecified)	2	0	5.3*	9	6.0*	6.8*	4.8*
CCOC(=O)N1CCN(C(=O)CSc2nnc(Cn3c(=O)sc4ccccc43)n2C)CC1	3	-2	1	-1	-1	nt	nt
CC(C)(C)c1nnc(NC(=O)COc2ccc3c(c2)OCO3)s1	1	0	7.9*	3	1	9.1*	7.2*
C=C(O[C@H]1[C@H](O)CC=C(C(=O)O)[C@@H]1O)C(=O)O	nt	-1	0	4	1	nt	nt
Cc1nc2ccc(NC(=O)Cc3ccccc3F)cc2s1	2	0	5.3*	9	4	11*	6.9*
C/C(=N\NC(=O)c1cccc(C)c1O)c1ccc(NC(=O)Cc2ccccc2)cc1	2	0	6.0*	10	6.5*	4.8*	3.8*
NS(=O)(=O)c1ccc(CCNc2ccc(C(F)(F)F)cn2)cc1	0	-1	0	0	0	nt	nt
NS(=O)(=O)c1ccc(NC(=O)CCC(=O)c2ccc(Cl)s2)cc1	1	0	0	-1	2	nt	nt
CCOC(=O)C1CCN(C(=O)CSc2ccc(Cl)cc2)CC1	0	-1	0	2	-2	nt	nt
CCOC(=O)C1=NOC(C(C)=O)(C(=O)N2CCOCC2)C1 (stereo unspecified)	nt	0	0	-2	-1	nt	nt
COCCn1c(/C=C/c2ccccc2)nc2ccccc21	1	0	9.8*	11*	3	9.7*	3.5*
C=CCNc1nc(NCc2ccc(NC(C)=O)cc2)c2sc(-c3ccccc3)cc2n1	nt	2.0*	6.4*	12*	1	7.8*	5.7*
CCCC[C@H]1C2CC(OC(=O)NCCCC(=O)OCC)C(C2)[C@H]2CCCCN21 (stereo partly specified)	nt	-1	0	0	-2	nt	nt
C/C(=N\Nc1ccc(C(=O)O)cc1)c1ccc(-n2ccnc2)cc1	-1	-1	6.8*	12*	3	8.3*	5.3*

Screening data as filed in PubChem.
